Structures are written as SMILES. The whole screen tested about 220,000 compounds, of which about 2,000 (0.91%) were called active. Inconclusive results (about 2%) are left out. Not all results are given here. Potency and affinity values are given separately. A number with no mark means an inactive call. No stated cut-off is given here; in the data, inconclusive means inhibition above about 80% without an active follow-up result; inactive means below that; test concentration not stated here.

This assay in a line: M. tuberculosis H37Rv growth inhibitors, H37Rv strain (AID 1626).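 Further: bacteria incubated seven days before Alamar blue readout; 0% = bacteria only wells and 100% = bacteria with antibiotic wells.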 As to conditions: stronger effect = higher value, concentration not given here.
Regarding `CCc1ccc(NC(=O)N(Cc2ccco2)C(C)c2cccs2)cc1` (stereo not drawn), the inhibition is 0.17%.

As for `CCN(CCCNC(=O)C1CCC(=O)N1C1CCCC1)c1cccc(C)c1` (stereo not drawn), the inhibition is 0.34%. Consider `Cc1c(C(=O)Oc2cccc3ccccc23)cnn1-c1ccccc1`, for which the inhibition was 27.3%. For `COc1ccc(OC(=O)c2c(C)nn(-c3ccccc3)c2C)cc1`, the inhibition was -12.3%. The figure for `NC(=O)CSc1nnnn1-c1ccc(OC(F)(F)F)cc1` is -7.21%; for `CCC1=CCN(CCc2c(C)[nH]c3ccccc23)CC1` it is -0.79%; for `NNC(=S)Nc1c(Br)cc(F)cc1Br` it is -5.67%.

For `CCOc1ccccc1C1N=C(c2ccc(OC)cc2)CC(c2ccccc2O)N1` (stereo not drawn), the inhibition was 7.98%. `Clc1ccc2nc(-c3ccc4c(c3)OCO4)cn2c1`: the inhibition was 4.92%.

Consider `CCC1(C)N=C(c2ccc3c(c2)OCO3)CC(c2ccccc2O)N1` (stereo not drawn), for which the inhibition was 14.6%. On to `COc1cccc(C2=NC(C)(C)NC(c3ccccc3O)C2)c1` (stereo not drawn), for which the inhibition was 4.8%. `CN1CCC(N(C)CC(=O)Nc2ccccc2N2CCOCC2)CC1`: the inhibition was 13.7%.

For the compound `O=C(NCCCO)NC(=S)c1cccc2ccccc12`, the inhibition is -0.39%. On to `CCc1ccc(Nc2nnc(SCC(=O)NC(=O)c3cccn3C)s2)cc1`, for which the inhibition is 2.04%. As to `Cc1cccc(Nc2nnc(SCC(=O)Nc3ccc(C(=O)O)cc3)s2)c1`, the inhibition was 13.8%. `Cc1cc(NC(=O)CSc2nnc(Nc3ccccc3C)s2)no1`: the inhibition is -2.04%.

As for `CCc1ccc(Nc2nnc(SCC(=O)Nc3ccc(C(=O)O)cc3)s2)cc1`, the inhibition is -5.8%. The value for `CCc1ccccc1NC(=O)CN(C)C(=O)CSc1nnc(Nc2cccc(C)c2)s1` was 6.25%. `Cc1ccc(C)c(SCC(=O)Nc2cccnc2Cl)c1`: the inhibition was 18.9%. Turning to `CCOC(=O)c1cc2c(ccn2-c2ccc(F)cc2)n1CC(=O)N1CCN(C(=O)c2ccco2)CC1`, the inhibition is -1.91%. As for `Clc1ccccc1CNC1CN2CCC1CC2` (stereo not drawn), the inhibition was 5.7%. On to `CCNc1ncnc2c1cnn2C`, for which the inhibition was -10.7%. Turning to `Cc1ccc(SCc2[nH]nc3c2C2(C(=O)Nc4ccc([N+](=O)[O-])cc42)C(C#N)=C(N)O3)cc1` (stereo not drawn), the inhibition was -2.15%. For the compound `CCN(CC)c1ccc(CNc2nc3ccccc3n2CCN2CCOCC2)cc1`, the inhibition was 6.6%. The figure for `COc1ccc(CNc2nc3ccccc3n2CCN2CCCCC2)cc1` is -0.5%; for `Cc1ccc(S(=O)(=O)NCc2ccc(C(=O)N(C)CCC#N)cc2)cc1` it is 4.15%; for `Cc1ccc(NC(=O)c2cnccn2)cc1` it is 3.69%.

`O=C(Nc1ccc(Cl)c(C(F)(F)F)c1)c1ccco1`: the inhibition was 10.7%. Turning to `O=C(CCNc1cccc(C(F)(F)F)c1)c1ccco1`, the inhibition is 53.5%.

`O=C(COC(=O)CCS(=O)(=O)c1ccc(Cl)cc1)NC1CCCCC1`: the inhibition is 0.69%. Regarding `Cc1cc(NC(=O)CSc2nnc(-c3ccco3)o2)no1`, the inhibition is -3.8%. For `Cc1ccc(-c2nnc(SCCC(=O)N3CCOCC3)o2)cc1`, the inhibition is 77.5%. In the case of `Cc1cc(NC(=O)CSc2nnc(COc3ccccc3)o2)no1`, the inhibition was 3.02%. Regarding `Cc1cc(NC(=O)CSc2nnc(Cc3ccccc3)o2)no1`, the inhibition is -8.58%. The figure for `Cc1cc(NC(=O)CSc2nnc(-c3ccc(O)cc3)o2)no1` is -6.89%. The figure for `COc1cccc(-c2nnc(SCC(=O)Nc3cc(C)on3)n2C)c1` is -2.38%; for `CCOc1ccc(-c2nnc3ccc(SCC(=O)Nc4cc(C)on4)nn23)cc1` it is 4.14%. Consider `O=C(CCSc1nnc(-c2ccc(O)cc2)o1)N1CCOCC1`, for which the inhibition was -1.1%.

On to `COc1cc(OC)c(Nc2cc(C)nc3nc(C)nn23)cc1Cl`, for which the inhibition was 10.9%.

For `COc1ccccc1N1CCN(C(c2ccc(Cl)cc2)c2nnnn2C(C)(C)C)CC1` (stereo not drawn), the inhibition is 3.99%. As for `COc1ccc(-n2c(O)c(C=Nc3c(C)n(C)n(-c4ccccc4)c3=O)c(=O)[nH]c2=O)cc1`, the inhibition was 6.56%. The figure for `CN(c1ccc(C(=O)N2CCN(Cc3ccc4c(c3)OCO4)CC2)cc1)S(=O)(=O)c1ccccc1` is 7.14%; for `O=C(Nc1cccc(NC(=S)NC(=O)c2cccs2)c1)c1ccccc1` it is -2.28%.

With `CSc1cccc(NC(=S)N(CCC(C)C)C2CCN(C(C)=O)CC2)c1`, the inhibition was -6.61%.

On to `CC(N)C(=O)c1ccco1` (stereo not drawn), for which the inhibition was -3.4%. Consider `COc1ccccc1NC(=S)NNC(=O)c1cc(C)nn1C`, for which the inhibition is -9.1%.

Consider `COc1ccc(-c2nnc(SCC(=O)Nc3cc(F)ccc3C)o2)cc1`, for which the inhibition is -6.49%.

As for `COc1ccccc1-n1c(CNc2ccc(F)cc2)nnc1SCC(=O)Nc1cc(C)on1`, the inhibition was -4.09%. `Cc1ccc(NCc2nnc(SCC(=O)Nc3cc(C)on3)n2C)cc1`: the inhibition is -5.91%. Turning to `COc1ccccc1-c1nnc(SCC(=O)Nc2c(Cl)cccc2Cl)o1`, the inhibition was -3.32%. For `Cc1cc(NC(=O)CSc2ccc3c(c2)OCCO3)no1`, the inhibition was -5.76%. As for `COc1ccc(-c2nnc(SCC(=O)Nc3nncs3)o2)cc1`, the inhibition was 1.2%.

Consider `Cc1cc(NC(=O)CSc2nnc(-c3ccoc3C)o2)no1`, for which the inhibition was 4.02%.

For the compound `O=C(CSc1nnc(-c2ccc(O)cc2)o1)Nc1ccc2c(c1)OCCO2`, the inhibition was -0.38%. Regarding `Cc1cccc(NN=C2c3ccccc3-c3ccccc32)c1`, the inhibition is 1.34%. Take `Cc1cc(C)nc(SCc2nnc(SCC(=O)Nc3ccc(C)c(C)c3)o2)n1`: the inhibition is 0.69%. With `Cc1ccc(-c2nn3c(C)nnc3s2)cc1NC(=O)c1ccc(-c2ccc(Cl)cc2Cl)o1`, the inhibition is -7.97%.

Regarding `Cc1ccccc1CSCC(=O)NC1CCCC1`, the inhibition is 3.78%.

Consider `Cc1ccccc1NC(=S)N(C)Cc1cn(C)c2ccccc12`, for which the inhibition was 2.82%. As for `COc1ccc(CCNC(=O)CSc2nnc(-c3ccc(F)cc3)o2)cc1OC`, the inhibition is -1.7%. As for `O=C(CSc1nnc(-c2ccc(F)cc2)o1)NC1CCCCC1`, the inhibition is -0.23%. `O=C(O)CCc1nn2c3ccccc3n(CCO)c2nc1=O`: the inhibition was 2.12%. With `S=c1[nH]cnc2scc(-c3ccc(Cl)cc3)c12`, the inhibition was 76.4%.

As to `Cc1ccc(-c2csc3nc[nH]c(=O)c23)cc1`, the inhibition is -5.48%.

For the compound `O=C(Nc1nc2ccccc2n1Cc1ccc(Cl)cc1)c1ccco1`, the inhibition is 16.1%. The figure for `Cn1c(C(C#N)C(=O)Cc2cccc3ccccc23)nc2ccccc21` (stereo not drawn) is -15.5%; for `CCCn1c(NCc2ccco2)nc2ccccc21` it is -3.29%; for `Cc1ccc(Cn2c(NS(=O)(=O)c3ccccc3)nc3ccccc32)cc1` it is 84.8%.

In the case of `Nc1nc(NC(=O)/C=C/c2ccccc2)nn1-c1ccccc1`, the inhibition is -0.46%.

For the compound `COc1ccc(/C=C/C(=O)Nc2nc(N)n(-c3ccccc3)n2)cc1`, the inhibition was 6.8%. The figure for `O=C(Nc1nc2ccccc2n1CCN1CCCCC1)c1ccco1` is 6.64%. Take `Cn1c(C(C#N)C(=O)c2sc3ccccc3c2Cl)nc2ccccc21` (stereo not drawn): the inhibition was 94.3%.

On to `CC(O)C1C(=O)OC2(C)CC(C)(C)NC(=S)N12` (stereo not drawn), for which the inhibition is -6.84%. The figure for `CCOC(=O)c1c(NC(=O)CC)sc(C(C)=O)c1C` is 2.45%; for `O=C(NN=C1CCCCCC1)c1c[nH]c2ccccc12` it is -1.9%; for `Cn1c2c(c(=O)n(C)c1=O)CN(CCc1ccccc1)CN2` it is -1.68%. Consider `Cc1cc(C)nc(Nc2nc(=O)c3ccccc3s2)n1`, for which the inhibition was -3.37%.

As to `NC(=O)[C@@H]1CCOc2c(I)cc([N+](=O)[O-])cc2C(=O)N[C@@H](CO)C(=O)NCC(=O)N1`, the inhibition is -8.7%. For `CC(=O)N1NC(=Nc2ccccc2)SC1(C)C`, the inhibition is -6.07%. Take `O=C(CN1CCCC1)NCC12CC3CC(CC(C3)C1)C2`: the inhibition is -7.14%.

Consider `COCCNC(=O)C(c1ccc(Cl)cc1)N(CCOC)C(=O)CCC(=O)Nc1nccs1` (stereo not drawn), for which the inhibition was -6.72%. As to `Cc1cc(C)cc(N(C(=O)CCC(=O)Nc2ccccn2)C(C(=O)NC(C)C)c2ccc(O)cc2)c1` (stereo not drawn), the inhibition is 4.72%.

`Nc1nc(SCc2ccc(Cl)cc2Cl)ns1`: the inhibition is 28.5%. The value for `Nc1nc(NC(=O)c2ccccc2)nn1-c1ccccc1` was -1.03%; that for `Nc1nc(NC(=O)c2ccco2)nn1-c1ccccc1` was -7.46%; that for `COc1ccc(/C=N/NC(=O)c2ccn[nH]2)cc1Cn1nc(C)c([N+](=O)[O-])c1C` was 1.53%. For `O=C(Cc1ccccc1[N+](=O)[O-])N1CCc2ccccc2C1`, the inhibition was -4.17%. In the case of `CC(OC(=O)CCCOc1ccccc1)C(=O)NC(N)=O` (stereo not drawn), the inhibition was -2.98%. For the compound `COCC(C)N=C1NN=C(c2cc(C)n(Cc3ccccc3Cl)c2C)CS1` (stereo not drawn), the inhibition was 5.76%. As to `COCCCN=C1NN=C(c2cc(C)n(Cc3ccco3)c2C)CS1`, the inhibition is -3.28%.

Regarding `COCCCN=C1NN=C(c2cc(C)n(-c3ccccc3)c2C)CS1`, the inhibition was -2.89%.

Consider `Cc1cc(C2=NNC(=NC3CC3)SC2)c(C)n1-c1ccccc1F`, for which the inhibition is -4.49%. In the case of `O=C(OCC(=O)N1c2ccccc2Sc2ccccc21)C1CC(=O)N(Cc2ccco2)C1` (stereo not drawn), the inhibition is 3.33%.

In the case of `Brc1ccc(-c2c[n+]3c(n2-c2ccccc2)SCC3)cc1`, the inhibition is 1.71%. The value for `CCOc1ccccc1CNC(=O)CCN1C(=O)COc2ccccc21` was 4.08%; that for `CCOC(=O)C1=C(c2ccccc2)NC(=O)NC1c1ccc(OCC#N)c(OC)c1` (stereo not drawn) was 2.6%. On to `CCOC(=O)C1=C(c2ccccc2)NC(=O)NC1c1ccc(OC)c(OC)c1` (stereo not drawn), for which the inhibition is -0.28%. Take `N#Cc1nc(-c2ccccc2F)oc1NC1CCCCC1`: the inhibition is 3.24%.

As a reminder, the inhibition is the drop in the measured response relative to a control, in per cent.

(Values after PubChem BioAssay AID1626 (SRMLSC, 2009).)
